Measurements published in PubChem BioAssay (Tox21).
Inconclusive results are not listed. Entries that show only a call come without a potency. Calls of active or inactive are those of the source. Calls come from the whole dose curve; as a rule, active = well fitted inhibition curve with a large enough effect in the repeat runs; inconclusive = weak or mixed curves; inactive = flat fitted curve, though single readings scatter.

Molecular target: Voltage-gated inwardly rectifying potassium channel KCNH2 (Homo sapiens) (UniProt Q12809)
Test: Human Ether-a-go-go-Related Gene (hERG) channel small molecule antagonists: fluorescence cell-based qHTS assay (AID 1671200); note: nearly all actives have a fitted effect of over 50% in size
Conditions: hERG-U2OS cells, FluxOR thallium flux fluorescence; series mostly up to 76.8 µM
Excerpt: National Center for Advancing Translational Sciences [NCATS]
U.S. Environmental Protection Agency [EPA]
National Institutes of Environmental Health Sciences [NIEHS]
National Toxicology Program [NTP]
U.S. Food and Drug Administration [FDA]
Mutations in the hERG channel cause Long QT (LQT) syndrome. LQT syndrome is a cardiac disorder which can cause ventricle arrhythmia and sudden death. Additionally, compounds which block the hERG channel can cause acquired LQT syndrome. Several FDA approved drugs have been removed from the market due to their hERG blocking activity. A cell-based hERG channel inhibition assay can be used to screen chemical compounds that inhibit hERG channel. This assay measures hERG channel activity using thallium ions as surrogate ions to measure potassium into the cells.
Tox21 Assay Protocol Summary:
hERG-U2OS cells were resuspended in culture medium and dispensed into 1536-well, black wall/clear-bottom plates at 1000cells/well/3uL using a Multidrop Combi dispenser (Thermo Fisher, Waltham, MA). After plates were incubated at 37 C overnight, 3 uL of Loading Buffer provided by FluxOR II Potassium Ion Channel Assay kit (Thermo, Carlsbad, CA) was added to each well. The assay plates were then incubated at room temperature in the dark for 1h. […] After the assay plates were incubated at room temperature for 10 min, 1 uL of Stimulus Buffer provided by FluxOR II Potassium Ion Channel Assay kit was added into each well and fluorescence intensity (480nm excitation/540nm emission) was continuously measured for 2 min at 1 second intervals using a Functional Drug Screening System (FDSS) 7000EX kinetic plate reader (Hamamatsu, Japan).
Potency is the fitted concentration of half-maximal effect.

Chain of Voltage-gated inwardly rectifying potassium channel KCNH2 (Homo sapiens) (Q12809 whole entry, looked up): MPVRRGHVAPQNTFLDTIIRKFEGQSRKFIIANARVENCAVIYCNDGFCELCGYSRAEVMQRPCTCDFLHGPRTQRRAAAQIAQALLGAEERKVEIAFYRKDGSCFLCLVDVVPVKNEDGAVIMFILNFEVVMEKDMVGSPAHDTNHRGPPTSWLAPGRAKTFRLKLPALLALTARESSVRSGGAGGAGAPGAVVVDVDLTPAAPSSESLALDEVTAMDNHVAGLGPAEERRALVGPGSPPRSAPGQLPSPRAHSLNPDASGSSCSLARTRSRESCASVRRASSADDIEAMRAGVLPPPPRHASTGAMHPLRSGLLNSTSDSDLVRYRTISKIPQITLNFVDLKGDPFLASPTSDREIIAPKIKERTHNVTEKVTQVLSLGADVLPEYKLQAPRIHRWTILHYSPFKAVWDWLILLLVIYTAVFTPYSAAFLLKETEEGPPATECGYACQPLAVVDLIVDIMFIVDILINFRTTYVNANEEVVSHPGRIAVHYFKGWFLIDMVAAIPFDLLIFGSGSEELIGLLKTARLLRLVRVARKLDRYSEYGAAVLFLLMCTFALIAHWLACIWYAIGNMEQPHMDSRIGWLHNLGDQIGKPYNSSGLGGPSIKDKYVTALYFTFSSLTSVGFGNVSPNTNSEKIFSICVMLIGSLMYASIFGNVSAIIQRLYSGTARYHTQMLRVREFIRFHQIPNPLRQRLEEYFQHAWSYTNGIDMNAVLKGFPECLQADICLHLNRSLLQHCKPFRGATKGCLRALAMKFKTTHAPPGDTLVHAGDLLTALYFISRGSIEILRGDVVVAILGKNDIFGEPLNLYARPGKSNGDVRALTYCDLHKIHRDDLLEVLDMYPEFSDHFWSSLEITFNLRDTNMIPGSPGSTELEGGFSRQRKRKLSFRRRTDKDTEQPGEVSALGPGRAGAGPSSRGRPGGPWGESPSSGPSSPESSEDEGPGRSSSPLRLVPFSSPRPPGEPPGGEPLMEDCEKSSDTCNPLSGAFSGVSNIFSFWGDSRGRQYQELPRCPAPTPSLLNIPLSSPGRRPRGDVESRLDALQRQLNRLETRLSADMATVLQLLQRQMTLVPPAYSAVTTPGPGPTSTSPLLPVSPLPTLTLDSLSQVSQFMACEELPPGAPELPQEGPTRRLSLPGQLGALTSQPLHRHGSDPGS

Structure (SMILES) | Potency | activity change, negative = inhibition
CCOC(=O)OC(C)OC1=C(C(=O)Nc2ccccn2)N(C)S(=O)(=O)c2ccccc21 (stereo not given) | inactive | –
Nc1ccn([C@@H]2O[C@H](CO)[C@@H](O)C2(F)F)c(=O)n1 | inactive | –
CC(CO)(CO)[N+](=O)[O-] | inactive | –
CC1OC1C1CCC2(C)OC2C1 (stereo not given) | inactive | –
O=C(CO)[C@@H](O)[C@H](O)[C@H](O)CO | inactive | –
Cc1ccc(C(=O)Nc2ccc(S(=O)(=O)O)c3cc(S(=O)(=O)O)cc(S(=O)(=O)O)c23)cc1NC(=O)c1cccc(NC(=O)Nc2cccc(C(=O)Nc3cc(C(=O)Nc4ccc(S(=O)(=O)O)c5cc(S(=O)(=O)O)cc(S(=O)(=O)O)c45)ccc3C)c2)c1 | inactive | –
c1coc(CNc2ncnc3nc[nH]c23)c1 | inactive | –
C[C@H]1C[C@H]2[C@@H]3CCC4=CC(=O)C=C[C@]4(C)[C@H]3C(=O)C[C@]2(C)[C@@]1(O)C(=O)CO | inactive | –
Cc1ccc(-c2ncc(Cl)cc2-c2ccc(S(C)(=O)=O)cc2)cn1 | inactive | –
CC[C@H]1OC(=O)[C@H](C)[C@@H](O[C@H]2C[C@@](C)(OC)[C@@H](O)[C@H](C)O2)[C@H](C)[C@@H](O[C@@H]2O[C@H](C)C[C@H](N(C)C)[C@H]2O)[C@](C)(OC)C[C@@H](C)C(=O)[C@H](C)[C@@H](O)[C@]1(C)O | inactive | –
O=C1c2ccccc2C(=O)c2cc(O)ccc21 | inactive | –
OCCCCCO | inactive | –
CCOC(=O)C(=O)CCCCCCl | inactive | –
COc1ccccc1OCC1CNC(=O)O1 (stereo not given) | inactive | –
CC(C)[C@H]1CC[C@@H](C)CC1=O | inactive | –
Cc1ncc([C@@H](CCCCCCc2ccc3c(n2)NCCC3)CC(=O)O)cn1 | inactive | –
CCOC(=O)COc1cc(-n2ncc(C(F)(F)F)c(C)c2=O)c(F)cc1Cl | 43.6 µM (active) | –
Cc1coc2ccccc2c1=O | inactive | –
CC(COc1ccccc1)NN (stereo not given) | inactive | –
CCCC(C)C(=O)OCC (stereo not given) | inactive | –

Structure (SMILES) | Potency | activity change, negative = inhibition
CC(=O)O[C@@]12CO[C@@H]1C[C@H](O)[C@@]1(C)C(=O)[C@H](O)C3=C(C)[C@@H](OC(=O)[C@H](O)[C@@H](NC(=O)OC(C)(C)C)c4ccccc4)C[C@@](O)([C@@H](OC(=O)c4ccccc4)[C@H]21)C3(C)C | inactive | –
NS(=O)(=O)Cc1noc2ccccc12 | inactive | –
COc1cc(C(=O)OC(COCCC(C)C)CN2CCOCC2)cc(OC)c1OC (stereo not given) | inactive | –
CC(C)(N)C#N | inactive | –
CCCCCCCCN1CCCC1=O | inactive | –
CC1(C)[C@@H]2CC[C@@]1(C)[C@H](O)C2 | inactive | –
CCCC[N+](C)(CCCC)CCCC | inactive | –
CCN[C@@H]1C[C@H](N)[C@@H](OC2OC(CN)=CCC2N)[C@H](O)[C@H]1O[C@H]1OC[C@](C)(O)[C@H](NC)[C@H]1O (stereo not given in full) | – | -0.868% [at 0.29 µM] (inactive)
CC(C)(C)c1ccc(-c2ccc(C(C)(C)C)cc2)cc1 | inactive | –
COC(=O)Nc1ccc(Cl)c(Cl)c1 | inactive | –
CC(C)(C#N)Nc1nc(Cl)nc(NC2CC2)n1 | inactive | –
Nc1ccncc1N | inactive | –
C=CCCCCCCCCC(=O)OCC | inactive | –
COc1ccc2cc1Oc1cc3c(cc1OC)CC[N+](C)(C)[C@H]3Cc1ccc(cc1)Oc1c(OC)c(OC)cc3c1[C@@H](C2)[N+](C)(C)CC3 | inactive | –
CCCC(=O)O[C@]1(C(=O)CC)CC[C@H]2[C@@H]3CCC4=CC(=O)CC[C@]4(C)[C@H]3[C@@H](O)C[C@@]21C | inactive | –
CCCCS(=O)(=O)N[C@@H](Cc1ccc(OCCCCC2CCNCC2)cc1)C(=O)O | inactive | –
CCCCCCCCCCOc1cc2c(=O)c(C(=O)OCC)c[nH]c2cc1OCC | – | 1.67% [at 6.97 µM] (inactive)
C[C@@H]1CCC[C@H](C)N1 | inactive | –
CCCn1cc[n+](C)c1C | inactive | –
NC(=O)N1c2ccccc2CC(=O)c2ccccc21 | inactive | –
